Data published in PubChem BioAssay AID1159580 (chemical genetic matrix, 2015).
Several values for one entry are separate records, joined by “and”; a condition that tells them apart may be missing. Identical values can stand only once. In all, about 5,500 compounds went through this assay and about 2,000 (36%) were called active. Inconclusive results (about 18%) are left out. No stated cut-off is given here; in the data, active means normalized growth mostly below about 0.91 (no sharp cut-off); inconclusive means no clear call, values can overlap the other calls; inactive means mostly above about 0.92. Some of the results follow.

Experiment: chemical genetic growth profiling, strain panel (AID 1159580);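 further: tested at 20 µM; growth read once vehicle control cultures reached saturation at 30 °C; 1 = growth at the plate median or of vehicle wells; lower values mean less growth of the strain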
Details: growth OD
[1] = S. cerevisiae deletion strains, locus YDL101C, strain DUN1, active compounds read low
[2] = S. cerevisiae deletion strains, locus YHR030C, strain SLT2, active compounds read low
[3] = S. cerevisiae deletion strains, locus YHR079C, strain IRE1, active compounds read low
[4] = S. cerevisiae deletion strains, locus YJL095W, strain BCK1, active compounds read low
[5] = S. cerevisiae deletion strains, locus YJR066W, strain TOR1, active compounds read low
[6] = S. cerevisiae deletion strains, locus YLR113W, strain HOG1, active compounds read low
[7] = S. cerevisiae deletion strains, locus YNL183C, strain NPR1, active compounds read low
[8] = S. cerevisiae deletion strains, locus YOR061W, strain CKA2, active compounds read low
[9] = S. cerevisiae deletion strains, locus YOR231W, strain MKK1, active compounds read low
[10] = S. cerevisiae deletion strains, locus YPL256C, strain CLN2, active compounds read low

Measured: normalized growth

C/C(=N/NC(N)=S)c1ccccn1
inactive: S. cerevisiae deletion strains, locus YAR019C, strain CDC15, active compounds read low 0.962 | S. cerevisiae deletion strains, locus YBL105C, strain PKC1, active compounds read low 0.98 | S. cerevisiae deletion strains, locus YBR135W, strain CKS1, active compounds read low 0.971 | S. cerevisiae deletion strains, locus YBR136W, strain MEC1, active compounds read low 0.962 | S. cerevisiae deletion strains, locus YBR160W, strain CDC28, active compounds read low 0.985 | S. cerevisiae deletion strains, locus YDL017W, strain CDC7, active compounds read low 0.987 | S. cerevisiae deletion strains, locus YDL028C, strain MPS1, active compounds read low 0.97 | [1] 0.982 | S. cerevisiae deletion strains, locus YDL108W, strain KIN28, active compounds read low 0.97 | S. cerevisiae deletion strains, locus YDL132W, strain cdc53, active compounds read low 0.949 | S. cerevisiae deletion strains, locus YDL214C, strain PRR2, active compounds read low 0.932 | S. cerevisiae deletion strains, locus YDR052C, strain DBF4, active compounds read low 0.963 | S. cerevisiae deletion strains, locus YDR054C, strain cdc34, active compounds read low 0.944 | S. cerevisiae deletion strains, locus YDR226W, strain ADK1, active compounds read low 0.971 | S. cerevisiae deletion strains, locus YDR477W, strain SNF1, active compounds read low 0.878 | S. cerevisiae deletion strains, locus YER123W, strain YCK3, active compounds read low 0.874 | S. cerevisiae deletion strains, locus YER133W, strain GLC7, active compounds read low 0.889 | S. cerevisiae deletion strains, locus YFL009W, strain cdc4, active compounds read low 0.939 | S. cerevisiae deletion strains, locus YFL029C, strain CAK1, active compounds read low 0.945 | S. cerevisiae deletion strains, locus YFR003C, strain YPI1, active compounds read low 0.985 | S. cerevisiae deletion strains, locus YFR019W, strain FAB1, active compounds read low 0.908 | S. cerevisiae deletion strains, locus YFR028C, strain CDC14, active compounds read low 0.962 | S. cerevisiae deletion strains, locus YGR040W, strain KSS1, active compounds read low 0.875 | S. cerevisiae deletion strains, locus YGR052W, strain FMP48, active compounds read low 0.951 | S. cerevisiae deletion strains, locus YGR092W, strain DBF2, active compounds read low 0.833 | [2] 0.861 | [3] 0.779 | S. cerevisiae deletion strains, locus YHR082C, strain KSP1, active compounds read low 0.932 | S. cerevisiae deletion strains, locus YHR205W, strain SCH9, active compounds read low 0.957 | S. cerevisiae deletion strains, locus YIL147C, strain SLN1, active compounds read low 0.958 | [4] 0.871 | S. cerevisiae deletion strains, locus YJL128C, strain PBS2, active compounds read low 0.975 | S. cerevisiae deletion strains, locus YJL157C, strain FAR1, active compounds read low 0.88 | S. cerevisiae deletion strains, locus YJR016C, strain ILV3, active compounds read low 0.967 | S. cerevisiae deletion strains, locus YJR066W, strain TOR1 (second series), active compounds read low 0.874 | [5] 0.881 | S. cerevisiae deletion strains, locus YKL048C, strain ELM1, active compounds read low 0.941 | S. cerevisiae deletion strains, locus YKL067W, strain YNK1, active compounds read low 0.951 | S. cerevisiae deletion strains, locus YKL101W, strain HSL1, active compounds read low 0.91 | S. cerevisiae deletion strains, locus YKL193C, strain SDS22, active compounds read low 0.971 | S. cerevisiae deletion strains, locus YKL203C, strain TOR2, active compounds read low 0.9 | [6] 0.93 | S. cerevisiae deletion strains, locus YLR133W, strain CKI1, active compounds read low 0.911 | S. cerevisiae deletion strains, locus YLR403W, strain SFP1, active compounds read low 0.843 | S. cerevisiae deletion strains, locus YML070W, strain DAK1, active compounds read low 0.918 | S. cerevisiae deletion strains, locus YMR001C, strain CDC5, active compounds read low 0.967 | S. cerevisiae deletion strains, locus YMR205C, strain PFK2 (second series), active compounds read low 0.945 | S. cerevisiae deletion strains, locus YMR277W, strain FCP1, active compounds read low 0.978 | S. cerevisiae deletion strains, locus YNL006W, strain LST8, active compounds read low 0.988 | S. cerevisiae deletion strains, locus YNL020C, strain ARK1, active compounds read low 0.917 | S. cerevisiae deletion strains, locus YNL161W, strain CBK1, active compounds read low 0.978 | [7] 0.895 | S. cerevisiae deletion strains, locus YNL207W, strain RIO2, active compounds read low 0.936 | S. cerevisiae deletion strains, locus YNL222W, strain SSU72, active compounds read low 0.977 | S. cerevisiae deletion strains, locus YNL307C, strain MCK1 (second series), active compounds read low 0.862 | S. cerevisiae deletion strains, locus YOL078W, strain AVO1, active compounds read low 0.964 | S. cerevisiae deletion strains, locus YOL136C, strain PFK27, active compounds read low 0.957 | [8] 0.891 | S. cerevisiae deletion strains, locus YOR119C, strain RIO1, active compounds read low 0.906 | [9] 0.875 | S. cerevisiae deletion strains, locus YOR329C, strain SCD5, active compounds read low 0.968 | S. cerevisiae deletion strains, locus YPL031C, strain PHO85, active compounds read low 0.863 | S. cerevisiae deletion strains, locus YPL153C, strain RAD53, active compounds read low 0.828 | S. cerevisiae deletion strains, locus YPL204W, strain HRR25, active compounds read low 0.85 | S. cerevisiae deletion strains, locus YPL209C, strain IPL1, active compounds read low 0.98 | [10] 0.951 | S. cerevisiae deletion strains, locus YPR025C, strain CCL1, active compounds read low 0.975 | S. cerevisiae deletion strains, locus YPR106W, strain ISR1, active compounds read low 0.984 | S. cerevisiae deletion strains, locus YPR111W, strain DBF20, active compounds read low 0.983 | S. cerevisiae deletion strains, strain NNK1, active compounds read low 0.993 | S. cerevisiae deletion strains, strain TSCII, active compounds read low 0.975

COc1cc(OC)c2c(c1)OC(c1ccccc1)CC2=O (configuration not stated)
inactive: S. cerevisiae deletion strains, locus YBR021W, strain FUR4, active compounds read low 0.99 | S. cerevisiae deletion strains, locus YBR229C, strain ROT2, active compounds read low 0.986 | S. cerevisiae deletion strains, locus YCL029C, strain bik1, active compounds read low 1.03 | S. cerevisiae deletion strains, locus YDL035C, strain GPR1, active compounds read low 0.988 | S. cerevisiae deletion strains, locus YDL074C, strain BRE1, active compounds read low 0.994 | [1] 0.989 | S. cerevisiae deletion strains, locus YDL185W, strain tfp1, active compounds read low 1.01 | S. cerevisiae deletion strains, locus YDL192W, strain arf1, active compounds read low 0.979 | S. cerevisiae deletion strains, locus YDR101C, strain arx1, active compounds read low 1.02 | S. cerevisiae deletion strains, locus YDR150W, strain NUM1, active compounds read low 0.983 | S. cerevisiae deletion strains, locus YDR162C, strain NBP2, active compounds read low 0.987 | S. cerevisiae deletion strains, locus YDR318W, strain mcm21, active compounds read low 0.988 | S. cerevisiae deletion strains, locus YDR388W, active compounds read low 0.999 | S. cerevisiae deletion strains, locus YDR502C, strain sam2, active compounds read low 1 | S. cerevisiae deletion strains, locus YEL061C, strain CIN8, active compounds read low 0.984 | S. cerevisiae deletion strains, locus YER110C, active compounds read low 1.01 | S. cerevisiae deletion strains, locus YER155C, strain BEM2, active compounds read low 0.996 | S. cerevisiae deletion strains, locus YER167W, strain BCK2, active compounds read low 0.994 | S. cerevisiae deletion strains, locus YGL078C, strain dbp3, active compounds read low 1.01 | S. cerevisiae deletion strains, locus YGL086W, strain mad1, active compounds read low 1 | S. cerevisiae deletion strains, locus YGL248W, strain PDE1, active compounds read low 0.987 | S. cerevisiae deletion strains, locus YGR135W, strain pre9, active compounds read low 0.977 | S. cerevisiae deletion strains, locus YGR252W, strain gcn5, active compounds read low 1.01 | [2] 0.987 and 0.965 | S. cerevisiae deletion strains, locus YHR079C, strain IRE1 (second series), active compounds read low 1.01 | [3] 0.963 | S. cerevisiae deletion strains, locus YHR094C, strain hxt1, active compounds read low 1.01 | S. cerevisiae deletion strains, locus YHR129C, strain ARP1, active compounds read low 0.986 | S. cerevisiae deletion strains, locus YHR200W, strain rpn10, active compounds read low 0.997 | S. cerevisiae deletion strains, locus YIL066C, strain RNR3, active compounds read low 0.983 | S. cerevisiae deletion strains, locus YIL073C, strain SPO22, active compounds read low 1.03 | S. cerevisiae deletion strains, locus YIL125W, strain kgd1, active compounds read low 1.01 | S. cerevisiae deletion strains, locus YIR030C, strain dcg1, active compounds read low 1 | [4] 0.932 and 0.982 | S. cerevisiae deletion strains, locus YJL134W, strain LCB3, active compounds read low 0.985 | S. cerevisiae deletion strains, locus YJL168C, strain set2, active compounds read low 1 | S. cerevisiae deletion strains, locus YJL187C, strain SWE1 (second series), active compounds read low 0.994 | S. cerevisiae deletion strains, locus YJR043C, strain POL32, active compounds read low 1 | [5] 0.93 | S. cerevisiae deletion strains, locus YJR075W, strain HOC1, active compounds read low 0.992 | S. cerevisiae deletion strains, locus YKL009W, strain mrt4, active compounds read low 0.996 | S. cerevisiae deletion strains, locus YKL068W, active compounds read low 0.994 | S. cerevisiae deletion strains, locus YKL085W, strain MDH1 (second series), active compounds read low 0.991 | S. cerevisiae deletion strains, locus YKL085W, strain MDH1, active compounds read low 0.991 | S. cerevisiae deletion strains, locus YKL190W, strain CNB1, active compounds read low 0.984 | S. cerevisiae deletion strains, locus YKR001C, strain vps1, active compounds read low 0.951 | S. cerevisiae deletion strains, locus YLR039C, strain RIC1, active compounds read low 0.842 | S. cerevisiae deletion strains, locus YLR058C, strain SHM2, active compounds read low 0.987 | S. cerevisiae deletion strains, locus YLR102C, strain apc9, active compounds read low 1 | [6] 1 | S. cerevisiae deletion strains, locus YLR262C, strain YPT6, active compounds read low 0.836 | S. cerevisiae deletion strains, locus YLR268W, strain sec22, active compounds read low 1.01 | S. cerevisiae deletion strains, locus YLR330W, strain CHS5, active compounds read low 0.98 | S. cerevisiae deletion strains, locus YLR342W, strain FKS1 (second series), active compounds read low 0.959 | S. cerevisiae deletion strains, locus YLR371W, strain rom2, active compounds read low 1.02 | S. cerevisiae deletion strains, locus YLR418C, strain cdc73, active compounds read low 1.03 | S. cerevisiae deletion strains, locus YML016C, strain PPZ1, active compounds read low 0.983 | S. cerevisiae deletion strains, locus YML032C, strain rad52, active compounds read low 1.02 | S. cerevisiae deletion strains, locus YML124C, strain tub3, active compounds read low 1 | S. cerevisiae deletion strains, locus YMR078C, strain ctf18, active compounds read low 1 | S. cerevisiae deletion strains, locus YMR223W, strain ubp8, active compounds read low 0.983 | S. cerevisiae deletion strains, locus YMR307W, strain GAS1, active compounds read low 0.902 | S. cerevisiae deletion strains, locus YNL067W, strain RPL9B, active compounds read low 0.993 | S. cerevisiae deletion strains, locus YNL128W, strain TEP1, active compounds read low 1.01 | S. cerevisiae deletion strains, locus YNL153C, strain GIM3, active compounds read low 1 | [7] 0.915 | S. cerevisiae deletion strains, locus YNL233W, strain BNI4, active compounds read low 0.97 | S. cerevisiae deletion strains, locus YNL250W, strain rad50, active compounds read low 1.03 | S. cerevisiae deletion strains, locus YNL271C, strain bni1, active compounds read low 1 | S. cerevisiae deletion strains, locus YNL298W, strain CLA4, active compounds read low 1.03 | S. cerevisiae deletion strains, locus YNL307C, strain MCK1, active compounds read low 1 | S. cerevisiae deletion strains, locus YNR052C, strain pop2, active compounds read low 0.989 | S. cerevisiae deletion strains, locus YOL006C, strain TOP1, active compounds read low 0.848 | S. cerevisiae deletion strains, locus YOL012C, strain htz1 1.5 | S. cerevisiae deletion strains, locus YOL147C, strain pex11, active compounds read low 1.01 | [8] 0.983 | S. cerevisiae deletion strains, locus YOR069W, strain VPS5, active compounds read low 0.984 | S. cerevisiae deletion strains, locus YOR136W, strain idh2, active compounds read low 1.01 | S. cerevisiae deletion strains, locus YOR144C, strain elg1, active compounds read low 1.01 | S. cerevisiae deletion strains, locus YOR184W, strain ser1, active compounds read low 0.955 | [9] 0.951 | S. cerevisiae deletion strains, locus YOR316C, strain cot1, active compounds read low 1.01 | S. cerevisiae deletion strains, locus YPL055C, strain LGE1, active compounds read low 1.01 | S. cerevisiae deletion strains, locus YPL241C, strain CIN2, active compounds read low 0.978 | [10] 0.972 | S. cerevisiae deletion strains, locus YPR119W, strain clb2, active compounds read low 1.01 | S. cerevisiae deletion strains, locus YPR141C, strain kar3, active compounds read low 1.01 | S. cerevisiae deletion strains, locus YPR163C, strain tif3, active compounds read low 1.03 | S. cerevisiae deletion strains, locus YPR167C, strain met16, active compounds read low 1 | S. cerevisiae deletion strains, strain wtn01, active compounds read low 1.01 | S. cerevisiae strains, strain wild type, active compounds read low 0.987
